Measured values reported in PubChem BioAssay AID651661 (Broad Institute, 2012).
Hit rate of the full screen: of about 350,000 compounds, about 2,300 (0.66%) were called active.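 How the source made its calls: active means mean inhibition of at least 50% after viability correction, with every replicate also passing that limit; inconclusive means mean reaches 50% but only one of two replicates passes; inactive means the rest.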 What follows is part of a selection rich in actives, with near analogues and random picks from the rest.

Assay: blockers of EWS/Fli transcriptional output – A673 cells, NR0B1 luciferase, luminescence, MLPCN library, primary screen (AID 651661);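 further: firefly luciferase signal divided by Alamar Blue viability fluorescence both relative to DMSO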
Conditions: A673 NR0B1-luciferase reporter, viability-normalised; at 12.6 µM; stronger effect = higher value

Row | SMILES | inhibition
1 | C/C=C/c1ccc(C2[C@H]3CNC[C@@H]2N3Cc2cccc(F)c2)cc1 (some centres undefined) | 4.29% (inactive)
2 | COc1ccc(-c2nc(CCNC(=O)c3ccc(Br)o3)cs2)cc1 | -1.15% (inactive)
3 | COc1ccc(NC(=O)C2(C)Cc3c(-c4cccc(NC(C)=O)c4)ccnc3O2)cc1 (centres undefined) | 72% (active)
4 | COc1cc2[nH]c(=S)n(Cc3ccc(F)cc3)c(=O)c2cc1OC | 11.2% (inactive)
5 | C[C@H]1CCCCO[C@H](CN(C)CC2CCCCC2)[C@@H](C)CN([C@@H](C)CO)C(=O)c2cc(NS(=O)(=O)c3ccc(Cl)cc3)ccc2O1 | 61.5% (active)
6 | CC(=O)Nc1ccc2nc(NC(=O)CS(=O)(=O)c3ccc(F)cc3)sc2c1 | -3.37% (inactive)
7 | CN(C)C(=O)[C@@H]1[C@@H](CO)[C@@H]2Cn3c(ccc(C4=CCCC4)c3=O)[C@H]1N2Cc1ccccn1 | -3.42% (inactive)
8 | C[C@H]1CN([C@@H](C)CO)C(=O)c2cc(C3=CCCC3)cnc2O[C@@H]1CN(C)Cc1cccnc1 | -9.75% (inactive)
9 | CO[C@@H]1CN(C)C(=O)c2ccc(NC(=O)c3ccc(F)cc3)cc2OC[C@H](C)N(C)C[C@H]1C | 4.5% (inactive)
10 | Cc1ccc(S(=O)(=O)Nc2ccc3c(c2)C(=O)N([C@H](C)CO)C[C@H](C)[C@H](CN(C)Cc2ccc(C(=O)Nc4ccccc4N)cc2)OCCCC[C@@H](C)O3)cc1 | 8.6% (inactive)
11 | C[C@@H](O)C#Cc1ccc([C@H]2[C@H]3CN(C(=O)c4ccc5c(c4)OCO5)CCCCN3[C@H]2CO)cc1 | -9.79% (inactive)
12 | COCC(=O)Nc1ccc2c(c1)C(=O)N(C)[C@@H]1CC[C@@H](CC(=O)NCC(F)(F)F)O[C@H]1CO2 | -7.87% (inactive)
13 | CCn1c(/C=N/NC(=O)c2ccc(OC)cc2)nc2ccccc21 | 75.2% (active)
14 | CCNC(=O)Nc1ccc2c(c1)C(=O)N(C)[C@H]1CC[C@@H](CC(=O)N[C@H](C)c3ccccc3)O[C@@H]1CO2 | 0.627% (inactive)
15 | COc1cccc(S(=O)(=O)N2C[C@@H](O)COC[C@@H]3O[C@H](CC(=O)N4CCN(C)CC4)CC[C@H]32)c1 | 2.56% (inactive)
16 | COc1ccc(-c2cc(NC=O)c3ncc(-c4ccccc4)n3c2)cc1OC | 12.5% (inactive)
17 | C[C@@H]1CN([C@H](C)CO)C(=O)c2cc(C#Cc3cccc(F)c3)cnc2O[C@H]1CN(C)Cc1ccccn1 | 6.4% (inactive)
18 | O=c1cc(-c2ccccc2)[nH]c2cc(F)ccc12 | 54.2% (active)
19 | O=C(Nc1ccc(F)cc1)N1CCCCN2[C@H](CO)[C@H](c3ccc(C#Cc4ccccc4)cc3)[C@H]2C1 | 84.6% (active)
20 | CCn1c(SCC(=O)Nc2ccc3c(c2)OCCO3)nnc1-c1ccncc1 | 4.78% (inactive)

Row | SMILES | inhibition
21 | CCn1c(C)c(C)c2cc(C(=O)N3CCN(c4cccc(C)c4C)CC3)ccc21 | 5.16% (inactive)
22 | Cc1ccccc1S(=O)(=O)Nc1ccc2c(c1)C(=O)N(C)[C@@H]1CC[C@@H](CC(=O)O)O[C@@H]1CO2 | 2.06% (inactive)
23 | CC1(C(=O)Nc2cccnc2)Cc2c(-c3ccccc3)ccnc2O1 (centres undefined) | -3.3% (inactive)
24 | CS(=O)(=O)N1CC2(C1)[C@H](c1ccccc1)[C@H](CO)N2Cc1ccc(F)cc1 | -3.95% (inactive)
25 | CC(=O)Nc1cccc(-c2ccnc3c2CC(C)(C(=O)NCc2ccccc2)O3)c1 (centres undefined) | 56.4% (active)
26 | COc1ccc2c3c(n(C)c2c1)[C@H](CO)NCC31CCN(C(=O)Nc2ccccc2F)CC1 | 9.22% (inactive)
27 | O=C(C1CCCC1)N1CC(=O)N2[C@H](CO)[C@H](c3ccc(Br)cc3)[C@H]2C1 | -4.8% (inactive)
28 | COc1ccc2c3c([nH]c2c1)[C@@H](CO)N(C(=O)CN1CCOCC1)CC31CCN(C)CC1 | -7.25% (inactive)
29 | CC(C)OC(=O)c1ccc(NCc2cc(O)ccc2O)cc1Cl | 59.4% (active)
30 | CCC(=O)Nc1ccc2c(c1)C(=O)N(C)C[C@H](OC)[C@@H](C)CN(C(=O)c1cnccn1)[C@@H](C)CO2 | 4.08% (inactive)
31 | COc1ccc(S(=O)(=O)Nc2ccc3c(c2)C(=O)N([C@H](C)CO)C[C@@H](C)[C@H](CN(C)C(=O)Nc2ccc4c(c2)OCO4)O3)cc1 | 0.75% (inactive)
32 | N#C[C@@H]1[C@H](c2ccccc2-c2ccccc2F)[C@@H](CO)N1C(=O)c1ccccn1 | 31.4% (inactive)
33 | CCN1/C(=C\c2ccc3ccccc3[n+]2CC)Sc2cc(C)ccc21 | 56.7% (active)
34 | C[C@@H]1CN([C@H](C)CO)C(=O)c2cc(NC(=O)C3CCCCC3)ccc2O[C@@H]1CN(C)CC1CCCCC1 | 1.73% (inactive)
35 | CC(=O)Nc1ccc2c(c1)C(=O)N(C)[C@H]1CC[C@H](CC(=O)NCc3ccccc3Cl)O[C@H]1CO2 | -1.68% (inactive)
36 | COC(=O)CC1=NN(c2ccccc2)C(=O)C1 | 2.41% (inactive)
37 | CN(C)CC(=O)N1[C@@H](C#N)[C@@H](c2ccccc2-c2ccccc2F)[C@@H]1CO | -0.399% (inactive)
38 | CC(C)CC#Cc1ccc2c(c1)O[C@H](CN(C)Cc1ccccc1F)[C@@H](C)CN([C@@H](C)CO)S2(=O)=O | -16.5% (inactive)
39 | CCC(=O)N(C)C[C@H]1Oc2cc(C#CCOC)ccc2S(=O)(=O)N([C@H](C)CO)C[C@H]1C | -9.57% (inactive)
40 | C[C@@H]1CN([C@H](C)CO)C(=O)Cc2cc(NC(=O)Nc3ccccc3)ccc2O[C@@H]1CN(C)Cc1ccc(C(F)(F)F)cc1 | -0.517% (inactive)

Row | SMILES | inhibition
41 | C(=N\Nc1ccc2ccccc2n1)/c1ccc2c(c1)OCO2 | 59.1% (active)
42 | CC(=O)N1[C@H](C(=O)N(C)C)[C@@H](CO)[C@@H]2Cn3c(ccc(-c4ccccc4)c3=O)[C@@H]21 | 0.262% (inactive)
43 | C[C@H]1CN([C@@H](C)CO)C(=O)c2c(c3ccccc3n2C)-c2ccccc2CO[C@H]1CN(C)C(=O)Nc1ccc(F)cc1 | -3.34% (inactive)
44 | C[C@H](CO)N1C[C@H](C)[C@@H](CN(C)C(=O)NC2CCCCC2)Oc2ccc(NC(=O)c3ccncc3)cc2CC1=O | -1.15% (inactive)
45 | Cc1ccc(S(=O)(=O)NC[C@H]2CC[C@@H]3[C@@H](CN3Cc3ccccc3C(=O)O)O2)cc1 | 4.08% (inactive)
46 | CCOC(=O)c1c(NC(=O)CSc2nccc(=O)[nH]2)sc(C)c1C | 1.69% (inactive)
47 | CC(C)NC(=O)N1[C@H](C#N)[C@H](c2ccc(C#CC3CCCCC3)cc2)[C@H]1CO | 19.7% (inactive)
48 | COc1ccc(/C=C/c2noc(-c3ccccc3OC(C)=O)n2)cc1 | 6.55% (inactive)
49 | COc1ccc2c3c(n(C)c2c1)[C@@H](CO)N(C)CC31CN(S(=O)(=O)c2cccs2)C1 | 3.63% (inactive)
50 | COc1ccccc1-c1ccc2n(c1=O)C[C@@H]1[C@@H](CO)[C@H](C(=O)NCc3ccccc3Cl)N[C@H]21 | -17.8% (inactive)
51 | COc1ccc(NC(=O)C2Cc3c(-c4ccc5c(c4)OCO5)ccnc3O2)cn1 (centres undefined) | 52.6% (active)
52 | COc1ccccc1S(=O)(=O)N[C@@H]1CC[C@H](CCn2cc(C3CCCC3)nn2)O[C@H]1CO | -6.51% (inactive)
53 | C[C@@H](NC(=O)C[C@H]1CC[C@H]2[C@H](COc3ccc(NS(=O)(=O)c4ccc(Cl)cc4)cc3C(=O)N2C)O1)c1ccccc1 | 13.8% (inactive)
54 | C[C@@H](NC(=O)C[C@H]1C[C@@H]2c3cc(NC(=O)c4ccc5c(c4)OCO5)ccc3O[C@@H]2[C@@H](CO)O1)c1ccccc1 | 2.79% (inactive)
55 | COc1ccc(OC)c(NC(=O)c2sc3nc(C)cc(C)c3c2N)c1 | -6% (inactive)
56 | CCS(=O)(=O)N1[C@H](CO)[C@@H](c2ccccc2)C12CN(C(=O)c1ccccc1F)C2 | 8.71% (inactive)
57 | COc1ccc(-c2ccccc2[C@@H]2[C@@H](C#N)N(C(=O)NC3CCCC3)[C@H]2CO)cc1 | 4.32% (inactive)
58 | CNC[C@H]1Oc2ccc(N(C)C)cc2CC(=O)N([C@@H](C)CO)C[C@@H]1C | 14.1% (inactive)
59 | CO[C@@H]1CN(C)C(=O)c2ccc(NC(=O)Nc3c(C)noc3C)cc2OC[C@@H](C)NC[C@H]1C | 1.67% (inactive)
